# DT40 TDP1 CPT = qHTS for Inhibitors of human tyrosyl-DNA phosphodiesterase 1 (TDP1): qHTS in cells in presence of CPT | hit rate 12% among 420,000 | chicken DT40 Tdp1-/-;hTDP1 cells + 20 nM CPT, ATP luminescence, 48 h | AID 686979, 2013 | Potency, µM (titrated, usually from 46.2 µM), for the others: at the top dose activity change, negative = growth inhibition, usual class: inhibitors; further: potency means the concentration at half of the fitted maximal effect; nearly all actives have a fitted effect of over 55% in size
#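 Chicken DT40 Tdp1-/- cells stably complemented with human TDP1 were seeded at 400 cells/well in medium containing 20 nM camptothecin, exposed to pin-transferred compounds, and grown at 37 °C for at least 48 hr. Viability was read as ATP luminescence.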
# 12-LOX inh = Primary qHTS assay for inhibitors of human arachidonate 12S-lipoxygenase (ALOX12): Round 2; purified 12hLO, xylenol orange hydroperoxide absorbance; hit rate 1.1% among 580,000; Potency, µM (titrated, usually from 108 µM), inactives show top-dose activity change, negative = inhibition, most hits filed as inhibitors; Polyunsaturated fatty acid lipoxygenase ALOX12 (Homo sapiens), P18054; further: potency means the concentration at half of the fitted maximal effect
# Target sequence (P18054 whole entry, looked up): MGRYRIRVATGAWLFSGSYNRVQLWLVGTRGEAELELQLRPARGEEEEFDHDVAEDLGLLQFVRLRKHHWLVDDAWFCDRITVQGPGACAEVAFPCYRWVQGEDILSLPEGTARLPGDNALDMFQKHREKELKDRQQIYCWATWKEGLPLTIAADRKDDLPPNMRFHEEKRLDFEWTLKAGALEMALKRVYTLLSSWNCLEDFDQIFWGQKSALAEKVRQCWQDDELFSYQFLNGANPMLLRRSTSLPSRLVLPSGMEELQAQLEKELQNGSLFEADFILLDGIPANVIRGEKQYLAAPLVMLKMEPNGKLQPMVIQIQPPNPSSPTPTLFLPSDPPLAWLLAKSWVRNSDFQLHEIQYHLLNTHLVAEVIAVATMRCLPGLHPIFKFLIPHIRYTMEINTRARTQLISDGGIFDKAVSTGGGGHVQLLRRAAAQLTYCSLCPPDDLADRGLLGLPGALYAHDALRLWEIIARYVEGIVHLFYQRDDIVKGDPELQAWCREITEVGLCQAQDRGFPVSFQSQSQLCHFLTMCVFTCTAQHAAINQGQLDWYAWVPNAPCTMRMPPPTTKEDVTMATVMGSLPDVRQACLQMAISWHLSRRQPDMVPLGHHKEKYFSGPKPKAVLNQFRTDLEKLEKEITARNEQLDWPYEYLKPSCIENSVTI
#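 Purified human 12hLO (150 nM final) in 25 mM Hepes, 0.01% Triton X-100, pH 7.0 was preincubated 15 min at room temperature with compound. Then 40 uM arachidonic acid was added, 30 min. Hydroperoxide was read by Fe-XO absorbance ratio 573/405 nm.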
# DT40 TDP1 no CPT = qHTS for Inhibitors of human tyrosyl-DNA phosphodiesterase 1 (TDP1): qHTS in cells in absence of CPT; DT40 Tdp1-/- hTDP1 cells, no CPT, ATP luminescence, 48 h; Potency, µM (titrated, usually from 46.2 µM), for the others: at the top dose activity change, negative = growth inhibition, hits mostly inhibitors; hit rate 15% among 420,000; AID 686978, 2013; further: potency means the concentration at half of the fitted maximal effect; nearly all actives have a fitted effect of over 55% in size
#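 A cellular qHTS used chicken DT40 cells lacking endogenous Tdp1 but carrying stably transfected human TDP1. Compounds were applied without camptothecin, and cell growth kinetics were judged by ATP-dependent luminescence after ≥48 hr.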
# IL1B secr inh = qHTS for Inhibitors of Inflammasome Signaling: IL-1-beta AlphaLISA Primary Screen. THP-1 LPS/ATP IL-1B secretion, AlphaLISA, 16 h; active compounds read low. activity change, % at 57.5 µM. hit rate 4.7% among 360,000. AID 743279, 2014; in the data active means activity change below about -50%; inconclusive means mostly about -30% to -49%
#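 THP-1 cells pretreated 1 hr with compounds (up to 57.5 uM final), then stimulated with LPS (250 ng/mL final) plus ATP (1.25 mM final); secreted IL-1B measured by AlphaLISA after 16 hr, decreased signal indicating inhibition.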
# HT1080 IDH1KD tx = qHTS for induction of synthetic lethality in tumor cells producing 2HG: qHTS for the HT-1080-IDH1KD cell line; hit rate 2% among 360,000; HT-1080 IDH1 knockdown viability, ATP luminescence, 48 h; Potency, µM (titrated, usually from 46.1 µM), without a hit: at the top dose activity, negative = toxicity, actives largely listed as cytotoxic; AID 686971, 2013;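 further: potency means the concentration at half of the fitted maximal effect; 0% = DMSO wells and -100% = cell-free medium wells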
#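 After a 2 h attachment period, IDH1KD HT-1080 cells took pin-transferred compound for 48 h at 37 °C; ATP-based luminescence after 10 min room-temperature reagent incubation reported viability.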
# HT1080NT lethal = qHTS for induction of synthetic lethality in tumor cells producing 2HG: qHTS for the HT-1080-NT fibrosarcoma cell line; HT-1080-NT fibrosarcoma viability, CellTiter-Glo ATP luminescence, 48 h; Potency, µM (series often up to 46.1 µM), inactives show at the highest dose activity, negative = less viability, usual class: cytotoxic; hit rate 1.6% among 360,000; AID 686970, 2013;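 further: NT is the 2HG producing partner of a matched IDH1 knockdown line; potency means the concentration at half of the fitted maximal effect; 0% = DMSO-treated cells and -100% = media-only wells without cells; nearly all actives have a fitted effect of over 55% in size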
#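 Fibrosarcoma NT cells, 750 per well in 5% FBS RPMI, were exposed to compound for 48 hours. Viability: CellTiter-Glo luminescence.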
# Starred values were filed as active, the others as inactive; ? = inconclusive; . = not tested or not shown; ! = not confirmed by another sample; [ ] = another dose, or the depositor's remark. Only a selection was taken, and hits are over-represented in it overall. Unless noted, the call rests on the fitted dose curve; in most records, active means well fitted curve in the direction sought with a large enough effect; inconclusive means small, poorly fitted or top-dose-only effect, or another doubt; inactive means no such curve, though single readings can be large; an effect the other way counts as inactive or inconclusive. Unless noted, on the % scale 0 is the no-effect control and ±100 the full control effect.
SMILES,DT40 TDP1 CPT,12-LOX inh,DT40 TDP1 no CPT,IL1B secr inh,HT1080 IDH1KD tx,HT1080NT lethal
COc1ccc(C2C3=C(CCCC3=O)OC3=C2C(=O)CCC3)cc1OC,.,1.6%,.,.,.,.
CCO[C@H]1OC(C(=O)N2CCN(Cc3ccccc3)CC2)=C[C@@H](c2ccc(C(F)(F)F)cc2)[C@@H]1CCCO,20.6µM*,-10.2%,14.6µM*,-59.6*,-11.9%,-3.2%
O=c1c2nc(-c3ccsc3)ccc2ncn1Cc1ccccc1,.,1.6%[176 µM],.,.,.,.
Cc1ccccc1Nc1nc(N)nc(CSc2nc3ccccc3c(=O)n2CCCO)n1,?,11.6%,18.4µM*,-3.3,-20.1%,?
CCn1c(-c2cc(-c3cc(C)ccc3C)nc3ccccc23)n[nH]c1=S,?,-19.5%,?,-7.2,9.6%,1.4%
O=C1CCSC2(C(=O)N(Cc3ccc(F)cc3)c3ccccc32)N1c1ccc(F)c(F)c1 (stereo unspecified),7.31µM*,?,10.3µM*,.,.,.
Cc1ccc2cc(C(c3nnnn3CC3CCCO3)N3CCc4ccccc4C3)c(=O)[nH]c2c1 (stereo unspecified),-29.5%,-22.0%,?,-22.2,0.1%,1.2%
O=C1CN(c2nc(-c3cccs3)nc3sc4c(c23)CCCC4)CCN1,?,-12.9%,?,-93.6*,13µM*,?
COc1ccc(-c2noc(N3CCC(C(=O)Nc4ccccc4F)CC3)n2)cc1,-16.3%,3.9%,-3.9%,20.8,13.9%,2.5%
CC1Cc2ccccc2N1C(=O)CSc1nnc2n1C(C)(C)Cc1ccccc1-2 (stereo unspecified),20.6µM*,-43.2%,20.6µM*,0.0,0.6%,0.9%
CC(=O)Nc1ccc(-c2ccnc3c2CC(C)(C(=O)Nc2cccc(C(C)=O)c2)O3)cc1 (stereo unspecified),?,15.2%,16.4µM*,?,-3.5%,3.9%
CN(CC(=O)Nc1cccc(F)c1)C(=O)c1cccc(S(=O)(=O)N2CCN(c3ccccc3)CC2)c1,?,184.5%,?,?,-6.2%,-6.3%
Fc1ccc(N/N=C/c2ccncc2)c(F)c1,-1.5%,?,-21.3%,-3.9,27.4%,-20.3%
CCOC(=O)c1cnc2c(C(F)(F)F)cccc2c1N1CCN(C)CC1,-7.9%,?,-23.0%,-12.4,-26.3%,-24.1%
CC1(C(=O)Nc2cccc3ncccc23)CCN1C(=O)CCc1ccccc1 (stereo unspecified),?,5.2%,?,32.9,22.3%,-0.8%
CCCCOc1ccc(CSCCN=C(N)N)cc1,?,-18.0%,4.61µM*,-80.6*,25.9µM*,?
COc1ccc(OC)c(CN2CCC(C(=O)N(C)CCc3ccc(OC)c(OC)c3)CC2)c1,-3.1%,?,13.1%,2.4,-5.4%,7.3%
CCCN(CC(=O)Nc1ccccc1C(=O)c1ccccc1)Cc1nnc(-c2ccco2)o1,.,-2.3%,.,.,.,.
CN(C)CCNC(=O)c1sc2nc(-c3ccccc3)cc(C(F)(F)F)c2c1N,?,-28.4%,16.4µM*,-98.7*,18.4µM*,23.1µM*
CCOC(=O)C(=O)Nc1ccc(OCC(C)C)cc1,.,3.5%,.,.,.,.
Cc1ccc2c(c1)[C@H]1[C@H](CO2)[C@H](c2ccccc2)[C@]2(C)C(=O)Nc3ccc(Br)cc3C(=O)N12,?,?,16.4µM*,?,?,-27.1%
O=C(C1CCC1)N1CCOc2ccc(CN3CCc4ccccc4C3)cc2C1,.,46.5%,.,.,.,.
Cc1cc(C)c2cccc(NC(=O)C(C)N3C(=O)c4ccccc4C3=O)c2n1 (stereo unspecified),.,31.8%,.,.,.,.
O=C(/C=C/c1cccc2ccccc12)NC1CCCCC1,.,-0.4%,.,.,.,.
CC[C@]1(O)C[C@@H]2CN(CCc3c([nH]c4ccccc34)[C@@](C(=O)OC)(c3cc4c(cc3OC)N(C=O)[C@@H]3C45CCN4CC=C[C@](CC)([C@H]45)[C@@H](OC(C)=O)[C@]3(O)C(=O)OC)C2)C1 (stereo partly specified),.,9.2%,.,.,.,.
SMILES,DT40 TDP1 CPT,12-LOX inh,DT40 TDP1 no CPT,IL1B secr inh,HT1080 IDH1KD tx,HT1080NT lethal
O=C(NC1CCCCC1)c1ccc(CSc2nc3ccncc3n2Cc2ccccc2)cc1,?,-12.0%,20.6µM*,.,.,.
COc1ccc(C2=NS(=O)(=O)N(C)C(C(=O)N3CCc4ccccc4C3)=C2)cc1OC,18.4µM*,142.5%,9.2µM*,36.9,-0.3%,-12.2%
CCCCNC(=O)c1ccc2nc(CC)c(N(C)Cc3ccc(OC)cc3)n2c1,16.4µM*,-6.4%,?,-9.6,0.0%,0.7%
COc1ccc(S(=O)(=O)c2ccc(OC)cc2)cc1,?,0.0%,-27.9%,-11.4,-4.1%,-0.1%
OC(c1nc(Nc2ccc(Cl)cc2)n[nH]1)C1CC1 (stereo unspecified),.,-0.1%[176 µM],.,.,.,.
CC(=O)c1c(C)[nH]c(C(=O)NC(C)c2ccccc2)c1C (stereo unspecified),?,0.2%,16.4µM*,39.8,-6.3%,-12.9%
COc1ccccc1N1CCN(c2ncnc3c2cnn3C)CC1,?,-5.6%,18.4µM*,.,.,.
COc1ccccc1NC(=O)c1cc(-c2ccc(C)o2)nc2ccccc12,?,?,?,0.0,10.7%,-0.4%
Cc1ccc(NC(=S)NC(NC(=O)c2ccccc2C)C(Cl)(Cl)Cl)c(C)c1 (stereo unspecified),?,35.5µM*,?,-25.5,?,?
NC(=O)CCS(=O)(=O)CCN1CCCCC1,10.5%,-0.3%,-2.9%,-4.0,9.4%,11.9%
N#Cc1ccccc1OCC(=O)N(Cc1nnc(-c2ccccc2Cl)o1)C1CC1,?,10.3%,16.4µM*,0.5,2.6%,-1.9%
O=C(NC1CCN(c2cc(-c3ccc(F)cc3)[nH]n2)C1)c1ccc(F)cc1Cl (stereo unspecified),.,29.7%,.,.,.,.
CCCCN(Cc1ccccc1)S(=O)(=O)c1cc(Br)cc2c1N(C(C)=O)C(C)C2 (stereo unspecified),16.4µM*,19.2%,13µM*,-19.4,?,?
